Growth inhibition data for nine compounds are collected here from PubChem BioAssay (NCI).

Test [1] is described as follows: NCI Yeast Anticancer Drug Screen. Data for the rad50 strain (AID 155).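 Also: 0% = growth of vehicle-only cultures of the same strain.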 Particulars: S. cerevisiae rad50 strain growth inhibition, stronger effect = higher value. The method in brief:
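Genetically altered yeast (DNA repair pathway); compound treatment; growth inhibition vs vehicle ctrl.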

Test [2] in a line: NCI Yeast Anticancer Drug Screen. Data for the mec2-1 strain (AID 157). Conditions: S. cerevisiae mec2-1 strain, stronger effect = higher value. In a few lines: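 Mutant yeast (mec2-1) grown with compound; growth inhibition relative to vehicle control reported.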
A short description of test [3]: NCI Yeast Anticancer Drug Screen. Data for the sgs1 mgt1 strain (AID 161).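 Also: 0% = growth of cultures given vehicle only.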 Particulars: S. cerevisiae sgs1 mgt1 strain, stronger effect = higher value. In a few lines: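 Yeast cells carrying a defined DNA-repair defect were exposed to test compounds. Growth inhibition was measured relative to vehicle-treated controls.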
The nature of test [4]: NCI Yeast Anticancer Drug Screen. Data for the cln2 rad14 strain (AID 165).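 Also: 0% = growth equal to vehicle treated cultures.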 Particulars: S. cerevisiae cln2 rad14 strain, stronger effect = higher value. In a few lines: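 Readout is yeast growth inhibition versus vehicle-treated controls, using a strain with cln2 and rad14 alterations exposed to compound.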
The nature of test [5]: NCI Yeast Anticancer Drug Screen. Data for the bub3 strain (AID 167). Particulars: S. cerevisiae bub3 mutant strain, stronger effect = higher value. The method in brief:
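Yeast carrying a defined mutation is treated with each compound, and growth is compared with that of vehicle-exposed cells to give inhibition.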

Test [6] can be described thus: NCI Yeast Anticancer Drug Screen. Data for the mlh1 rad18 strain (AID 175). Particulars: S. cerevisiae mlh1 rad18 strain growth inhibition, stronger effect = higher value. In a few lines:
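Genetically defined yeast (DNA repair-deficient) exposed to compounds; growth inhibition determined relative to vehicle.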

Where [7] appears, read: at 5.0 µM (retest, dose inferred, filed as 0.5).
Where [8] appears, read: at 50.0 µM (retest, dose inferred, filed as 5.0).

Structures are written as SMILES. This is part of a sample that, as a whole, favours compounds with a hit. Of some 79,000 tested, about 15% had one in any assay. Values without a mark were called inactive. Active and inactive are the calls of the source. Rule as the data show it: active = growth inhibition above about 70%; inactive = the rest.

Turning to `CC/S(=N\S(=O)(=O)c1ccc(C)cc1)c1cccc[n+]1[O-]` (configuration not stated), the growth inhibition in test [1] (setting [7]) is 83% (active); in test [1] (setting [8]), 97% (active); in test [1] (at 50.0 µM), 96.1% (active); in test [2] (setting [7]), 82% (active); in test [2] (setting [8]) it was 99% (active); in test [2] (at 50.0 µM), 96.7% (active). For the same compound, the growth inhibition is 79% (active) in test [3] (setting [7]); 98% (active) in test [3] (setting [8]); 98% (active) in test [3] (at 50.0 µM); 51% in test [4] (setting [7]); 98% (active) in test [4] (setting [8]); 91.2% (active) in test [4] (at 50.0 µM). Besides, the growth inhibition in test [5] (setting [7]) is 85% (active); in test [5] (setting [8]), 98% (active); in test [5] (at 50.0 µM), 96.3% (active); in test [6] (setting [7]), 87% (active); in test [6] (setting [8]), 98% (active); in test [6] (at 50.0 µM), 95.4% (active).

Consider `Cc1ccc(NC(=O)Oc2ccc(OC(=O)Cc3ccccc3)cc2)cc1NC(=O)Oc1ccc(OC(=O)Cc2ccccc2)cc1`, for which the growth inhibition in test [1] (setting [7]) is 10%; in test [1] (setting [8]), 97% (active); in test [1] (at 50.0 µM), 99.2% (active); in test [2] (setting [7]) it was 43%; in test [2] (setting [8]), 94% (active); in test [2] (at 50.0 µM) it was 99.4% (active). Also, the growth inhibition in test [3] (setting [7]) was 2%; in test [3] (setting [8]), 89% (active); in test [3] (at 50.0 µM), 99.2% (active); in test [4] (setting [7]) it was 10%; in test [4] (setting [8]), 93% (active); in test [4] (at 50.0 µM) it was 98.2% (active). For the same compound, the growth inhibition was 15% in test [5] (setting [7]); 98% (active) in test [5] (setting [8]); 99% (active) in test [5] (at 50.0 µM); 2% in test [6] (setting [7]); 98% (active) in test [6] (setting [8]); 99.1% (active) in test [6] (at 50.0 µM).

Turning to `O=C(CCC1OCCO1)Nc1cc(NCc2ccccc2)ccc1OCc1ccccc1`, the growth inhibition in test [1] (setting [7]) is 1%; in test [1] (setting [8]) it was 48%; in test [1] (at 50.0 µM), 71.2% (active); in test [2] (setting [7]) it was 2%; in test [2] (setting [8]), 69%; in test [2] (at 50.0 µM) it was 57%. In addition, the growth inhibition is -173% in test [3] (setting [7]); 73% (active) in test [3] (setting [8]); 89.4% (active) in test [3] (at 50.0 µM); 0% in test [4] (setting [7]); 16% in test [4] (setting [8]); 43.7% in test [4] (at 50.0 µM). Further, the growth inhibition is 0% in test [5] (setting [7]); 39% in test [5] (setting [8]); 65% in test [5] (at 50.0 µM); 16% in test [6] (setting [7]); 68% in test [6] (setting [8]); 70.2% (active) in test [6] (at 50.0 µM).

Consider `Cc1cccc(/C=N/Nc2ccccn2)n1`, for which the growth inhibition in test [1] (setting [7]) is 22%; in test [1] (setting [8]) it was 27%; in test [1] (at 50.0 µM), 83% (active); in test [2] (setting [7]), 17%; in test [2] (setting [8]), 37%; in test [2] (at 50.0 µM) it was 78.8% (active). Also, the growth inhibition was 20% in test [3] (setting [7]); 38% in test [3] (setting [8]); 37.1% in test [3] (at 50.0 µM); 17% in test [4] (setting [7]); 37% in test [4] (setting [8]); 23.8% in test [4] (at 50.0 µM). Also, the growth inhibition in test [5] (setting [7]) is 15%; in test [5] (setting [8]), 41%; in test [5] (at 50.0 µM), 37.6%; in test [6] (setting [7]) it was 21%; in test [6] (setting [8]) it was 42%; in test [6] (at 50.0 µM) it was 87.6% (active).

On to `OC(C1CCCCN1)C1CC(c2ccccc2)Nc2c(Cl)cc(Cl)cc21` (configuration not stated), for which the growth inhibition in test [1] (setting [7]) was 9%; in test [1] (setting [8]) it was 99% (active); in test [1] (at 50.0 µM), 99.4% (active); in test [2] (setting [7]), -2%; in test [2] (setting [8]) it was 99% (active); in test [2] (at 50.0 µM) it was 99.5% (active). Also, the growth inhibition in test [3] (setting [7]) is -1%; in test [3] (setting [8]), 99% (active); in test [3] (at 50.0 µM), 99.4% (active); in test [4] (setting [7]), -4%; in test [4] (setting [8]), 99% (active); in test [4] (at 50.0 µM), 99% (active). Besides, the growth inhibition in test [5] (setting [7]) is 1%; in test [5] (setting [8]), 99% (active); in test [5] (at 50.0 µM) it was 49.5%; in test [6] (setting [7]) it was 6%; in test [6] (setting [8]) it was 99% (active); in test [6] (at 50.0 µM) it was 99.4% (active).

Turning to `NC(=S)N/N=C1\CCCCc2ccccc21`, the growth inhibition in test [1] (setting [7]) was 5%; in test [1] (setting [8]), 85% (active); in test [1] (at 50.0 µM) it was 85.7% (active); in test [2] (setting [7]), -19%; in test [2] (setting [8]), 83% (active); in test [2] (at 50.0 µM) it was 89.5% (active). For the same compound, the growth inhibition in test [3] (setting [7]) is 4%; in test [3] (setting [8]), 87% (active); in test [3] (at 50.0 µM) it was 83.8% (active); in test [4] (setting [7]) it was 13%; in test [4] (setting [8]) it was 80% (active); in test [4] (at 50.0 µM), 83.8% (active). The growth inhibition in test [5] (setting [7]) is 17%; in test [5] (setting [8]), 88% (active); in test [5] (at 50.0 µM), 79.1% (active); in test [6] (setting [7]), 5%; in test [6] (setting [8]), 91% (active); in test [6] (at 50.0 µM) it was 84.2% (active).

As to `CC(=O)OCC1OC(SSc2ccccc2)C(OC(C)=O)C(OC(C)=O)C1OC(C)=O` (configuration not stated), the growth inhibition in test [1] (setting [7]) is -2%; in test [1] (setting [8]), 13%; in test [1] (at 50.0 µM), 59.4%; in test [2] (setting [7]), -30%; in test [2] (setting [8]), 69%; in test [2] (at 50.0 µM) it was 44.6%. In addition, the growth inhibition was 10% in test [3] (setting [7]); 7% in test [3] (setting [8]); 58.1% in test [3] (at 50.0 µM); -13% in test [4] (setting [7]); 5% in test [4] (setting [8]); 45% in test [4] (at 50.0 µM). Also, the growth inhibition in test [5] (setting [7]) is -12%; in test [5] (setting [8]), 8%; in test [5] (at 50.0 µM), 8.5%; in test [6] (setting [7]) it was -17%; in test [6] (setting [8]), 73% (active); in test [6] (at 50.0 µM), 53.9%.

In the case of `CC(C)OC1=C(Cl)C(=O)c2c(cccc2[N+](=O)[O-])C1=O`, the growth inhibition in test [1] (setting [7]) was 32%; in test [1] (setting [8]), 99% (active); in test [1] (at 50.0 µM), 26.8%; in test [2] (setting [7]) it was 38%; in test [2] (setting [8]) it was 100% (active); in test [2] (at 50.0 µM), 99.1% (active). Also, the growth inhibition in test [3] (setting [7]) was 48%; in test [3] (setting [8]), 99% (active); in test [3] (at 50.0 µM), 99.4% (active); in test [4] (setting [7]) it was 19%; in test [4] (setting [8]), 100% (active); in test [4] (at 50.0 µM), 88.5% (active). The growth inhibition in test [5] (setting [7]) was 38%; in test [5] (setting [8]) it was 94% (active); in test [5] (at 50.0 µM), 98.5% (active); in test [6] (setting [7]), 41%; in test [6] (setting [8]), 100% (active); in test [6] (at 50.0 µM), 71% (active).

Regarding `CC1C(=O)C(Br)CC2C1(C)CCC1C2(C)CCC2(C)C3CC(C)(C)CCC3(C)CCC12C` (configuration not stated), the growth inhibition in test [1] (setting [7]) was 6%; in test [1] (setting [8]) it was -1%; in test [1] (at 50.0 µM), 25.7%; in test [2] (setting [7]), 5%; in test [2] (setting [8]), 3%; in test [2] (at 50.0 µM), 6.25%. For the same compound, the growth inhibition in test [3] (setting [7]) was 8%; in test [3] (setting [8]), -13%; in test [3] (at 50.0 µM) it was 4.2%; in test [4] (setting [7]), 7%; in test [4] (setting [8]) it was 6%; in test [4] (at 50.0 µM), 64.5%. The growth inhibition in test [5] (setting [7]) was 6%; in test [5] (setting [8]), 5%; in test [5] (at 50.0 µM), 85% (active); in test [6] (setting [7]), -2%; in test [6] (setting [8]), 0%; in test [6] (at 50.0 µM), 0.3%.
